Measurements from PubChem BioAssay.
The source made the active and inactive calls. Unless noted, how the calls were made is not given here.

What was measured:
[1] = compounds binding Alexa647 anti-His antibody – biochemical, small-molecule microarray, 635 nm fluorescence, artefact control for SMM control protein annotation, primary screen (AID 1128); conditions: higher = more signal;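 further: score merges feature fluorescence with signal-to-noise for each printed compound spot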
[2] = tested on: Human papillomavirus type 1a E7 protein (residues 1-88); experiment: HPV1a E7 small-molecule binders, primary screen, biochemical, small-molecule microarray, residues 1-88, 635 nm (AID 1129); conditions: small-molecule microarray binding, fluorescence 635 nm; higher = more signal
[3] = molecular target: Focal adhesion kinase 1 (Homo sapiens) (UniProt Q05397); experiment: PTK2 protein binding on printed compound slides – biochemical, small-molecule microarray, 635/667 nm fluorescence, BSA, DTT, primary screen (AID 1130); conditions: 635 nm fluorescence, higher = more signal;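 further: composite of spot emission at 667 nm and signal to noise over triplicate slides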
[4] = tested on: Fibrinogen (Alexa647-labelled); experiment: Alexa647-fibrinogen binding to printed small molecules – biochemical, small-molecule microarray, 635/667 nm fluorescence, artefact control for SMM control-protein annotation, profiling panel (AID 1131); conditions: fibrinogen-A647 binding fluorescence, higher = more signal;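 further: z-score merges 667 nm fluorescence with per-spot signal-to-noise over triplicate slides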
[5] = molecular target: Follistatin (Homo sapiens) (UniProt P19883); experiment: FST protein binding to printed compounds – biochemical, small-molecule microarray, 635/667 nm fluorescence, primary screen (AID 1132); conditions: 635 nm fluorescence, higher = more signal
[6] = molecular target: Fibroblast growth factor 2 (Homo sapiens) (UniProt P09038); experiment: basic fibroblast growth factor binding to printed compounds – biochemical, small-molecule microarray, 635/667 nm fluorescence, primary screen (AID 1133); conditions: FGF2, fluorescence 635/667, higher = more signal
[7] = JC-1 mitochondrial potential readout, lung cancer cells – cell-based, A549, JC-1 fluorescence, basal, 24 h, 100 nL, profiling panel (AID 1138); conditions: higher = more signal;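 further: A549 lung adenocarcinoma cells under basal conditions with no added stimulus; test concentration not given here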
Lefty1 = Lefty1 protein binding to printed compounds – biochemical, small-molecule microarray, 635/667 nm fluorescence, primary screen (AID 1139); conditions: fluorescence 635/667, higher = more signal
[8] = tested on: wheat germ agglutinin (Triticum aestivum), Alexa647-labelled; experiment: Alexa647-WGA lectin binding to printed small molecules – biochemical, small-molecule microarray, 635/667 nm fluorescence, artefact control for SMM control-protein annotation, profiling panel (AID 1140); conditions: WGA-A647 binding, 635 nm fluorescence, higher = more signal;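 further: score merges 667 nm feature emission with signal to noise over triplicate slides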
[9] = molecular target: Luciferin 4-monooxygenase (Photinus pyralis) (UniProt P08659); experiment: inhibition of purified Photinus pyralis luciferase – biochemical, luminescence, purified enzyme, 2006 set, primary screen (AID 1141); conditions: purified firefly luciferase, SteadyGlo luminescence, 30 min; higher = more signal, called active from +8 up or from −8 down;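 further: cell-free assay with purified firefly luciferase at 100 ng per well in PBS; test concentration not given here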
[10] = tested on: Wnt5a (protein binding on small-molecule microarray); experiment: small molecules binding Wnt5a protein – biophysical, small-molecule microarray, 635/667 nm fluorescence, primary screen (AID 1142); conditions: 635 nm fluorescence, higher = more signal;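 further: fluorescence read at 667 nm with signal to noise per printed feature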
[11] = ATP-based viability of Huh7 replicon cells – cell-based, CellTiter-Glo luminescence, basal, 48 h, cytotoxicity control for HCV replication inhibitor project, primary screen (AID 1143); conditions: higher = more signal, called active from +8 up or from −8 down;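 further: Huh7 hepatoma cells carrying a hepatitis C replication reporter with no stimulus; test concentration not given here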
[12] = Pseudomonas biofilm growth suppression – PAO1 strain, BacTiter-Glo luminescence, LB-PBS, primary screen (AID 1144); conditions: P. aeruginosa PAO1 biofilm, 12 h, higher = more signal
[13] = basal CRE-LacZ reporter activity in PC12 – cell-based, unstimulated, primary screen (AID 1145); conditions: no forskolin, luminescence, 4.5 h, higher = more signal, called active from +8 up or from −8 down
[14] = forskolin-driven CRE-LacZ activity in PC12 – cell-based, CRE-LacZ reporter, forskolin-stimulated, primary screen (AID 1146); conditions: luminescence, 4.5 h, higher = more signal, called active from +8 up or from −8 down;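 further: PC12 cells with 6xCRE LacZ reporter stimulated by forskolin 10 µM; beta-galactosidase reporter signal reflecting CREB driven transcription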
[15] = molecular target: Streptavidin (Streptomyces avidinii) (UniProt P22629); experiment: compounds binding control protein streptavidin – biophysical, small-molecule microarray, 635/667 nm fluorescence, artefact control for SMM compound annotation, primary screen (AID 1147); conditions: higher = more signal;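 further: signal reflects streptavidin binding to arrayed compounds as a control protein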
[16] = probe aInhba binding on compound microarray – biochemical, small-molecule microarray, 635/667 nm fluorescence, primary screen (AID 1148); conditions: higher = more signal;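 further: score merges 667nm spot fluorescence with signal-to-noise for antibody binding to printed compounds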
Torsin-1A (Homo sapiens) [17] = molecular target: Torsin-1A (Homo sapiens) (UniProt O14656); experiment: TOR1A wild-type binding on microarray – cell lysate, small-molecule microarray, lysate, 635/667 nm, primary screen (AID 1149); conditions: COS7 hTOR1A-WT lysate, 635 nm fluorescence, higher = more signal
Torsin-1A (Homo sapiens) [18] = molecular target: Torsin-1A (Homo sapiens) (UniProt O14656); experiment: torsin A mutant lysate binding on microarrays – cell lysate, small-molecule microarray, COS7 lysate, 635/667 nm fluorescence, primary screen (AID 1150); conditions: COS7 hTOR1A mutant lysate, 635 nm fluorescence, higher = more signal;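 further: score pools 667 nm emission and signal to noise measuring lysate protein binding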
[19] = tested on: Sonic hedgehog protein (Shh); experiment: Sonic hedgehog microarray binding compounds – biochemical, small-molecule microarray, 635/667 nm fluorescence, primary screen (AID 1151); conditions: 635 nm fluorescence, higher = more signal;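 further: Shh protein binding to compounds spotted on small-molecule microarray slides; score combines spot fluorescence intensity with signal-to-noise across triplicate slides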

Follistatin (Homo sapiens), sequence (P19883 whole entry, looked up): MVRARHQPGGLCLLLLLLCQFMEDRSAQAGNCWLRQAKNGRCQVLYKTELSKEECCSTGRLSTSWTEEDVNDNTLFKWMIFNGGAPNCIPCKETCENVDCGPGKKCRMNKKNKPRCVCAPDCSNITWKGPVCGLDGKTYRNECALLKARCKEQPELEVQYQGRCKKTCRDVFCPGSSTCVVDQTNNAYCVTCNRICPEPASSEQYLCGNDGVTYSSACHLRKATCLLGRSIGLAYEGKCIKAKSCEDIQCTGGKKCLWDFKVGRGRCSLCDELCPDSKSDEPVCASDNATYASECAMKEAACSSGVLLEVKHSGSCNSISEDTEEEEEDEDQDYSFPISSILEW
Fibroblast growth factor 2 (Homo sapiens), sequence (P09038 whole entry, looked up): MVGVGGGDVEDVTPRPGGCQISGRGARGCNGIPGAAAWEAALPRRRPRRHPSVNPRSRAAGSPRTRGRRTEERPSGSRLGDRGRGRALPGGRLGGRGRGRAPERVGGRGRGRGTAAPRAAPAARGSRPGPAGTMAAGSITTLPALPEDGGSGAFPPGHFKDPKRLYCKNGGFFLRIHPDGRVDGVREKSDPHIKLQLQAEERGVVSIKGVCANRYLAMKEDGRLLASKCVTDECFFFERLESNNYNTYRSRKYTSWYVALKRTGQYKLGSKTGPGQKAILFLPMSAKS
Luciferin 4-monooxygenase (Photinus pyralis), sequence (P08659 whole entry, looked up): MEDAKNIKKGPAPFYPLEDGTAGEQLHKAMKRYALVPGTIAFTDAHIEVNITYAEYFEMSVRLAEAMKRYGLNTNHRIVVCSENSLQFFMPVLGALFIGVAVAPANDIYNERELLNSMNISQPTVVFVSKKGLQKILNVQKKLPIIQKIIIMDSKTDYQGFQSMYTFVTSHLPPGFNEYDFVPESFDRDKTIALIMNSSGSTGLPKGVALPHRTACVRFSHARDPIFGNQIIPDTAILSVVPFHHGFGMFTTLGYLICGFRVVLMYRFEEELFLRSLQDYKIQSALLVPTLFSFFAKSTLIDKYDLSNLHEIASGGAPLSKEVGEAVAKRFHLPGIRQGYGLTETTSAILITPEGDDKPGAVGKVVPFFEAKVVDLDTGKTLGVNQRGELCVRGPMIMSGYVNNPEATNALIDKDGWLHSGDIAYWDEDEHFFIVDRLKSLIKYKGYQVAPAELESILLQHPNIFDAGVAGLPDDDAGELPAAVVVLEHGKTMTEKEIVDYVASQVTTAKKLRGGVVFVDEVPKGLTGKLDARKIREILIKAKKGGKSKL
Focal adhesion kinase 1 (Homo sapiens), sequence (Q05397 whole entry, looked up): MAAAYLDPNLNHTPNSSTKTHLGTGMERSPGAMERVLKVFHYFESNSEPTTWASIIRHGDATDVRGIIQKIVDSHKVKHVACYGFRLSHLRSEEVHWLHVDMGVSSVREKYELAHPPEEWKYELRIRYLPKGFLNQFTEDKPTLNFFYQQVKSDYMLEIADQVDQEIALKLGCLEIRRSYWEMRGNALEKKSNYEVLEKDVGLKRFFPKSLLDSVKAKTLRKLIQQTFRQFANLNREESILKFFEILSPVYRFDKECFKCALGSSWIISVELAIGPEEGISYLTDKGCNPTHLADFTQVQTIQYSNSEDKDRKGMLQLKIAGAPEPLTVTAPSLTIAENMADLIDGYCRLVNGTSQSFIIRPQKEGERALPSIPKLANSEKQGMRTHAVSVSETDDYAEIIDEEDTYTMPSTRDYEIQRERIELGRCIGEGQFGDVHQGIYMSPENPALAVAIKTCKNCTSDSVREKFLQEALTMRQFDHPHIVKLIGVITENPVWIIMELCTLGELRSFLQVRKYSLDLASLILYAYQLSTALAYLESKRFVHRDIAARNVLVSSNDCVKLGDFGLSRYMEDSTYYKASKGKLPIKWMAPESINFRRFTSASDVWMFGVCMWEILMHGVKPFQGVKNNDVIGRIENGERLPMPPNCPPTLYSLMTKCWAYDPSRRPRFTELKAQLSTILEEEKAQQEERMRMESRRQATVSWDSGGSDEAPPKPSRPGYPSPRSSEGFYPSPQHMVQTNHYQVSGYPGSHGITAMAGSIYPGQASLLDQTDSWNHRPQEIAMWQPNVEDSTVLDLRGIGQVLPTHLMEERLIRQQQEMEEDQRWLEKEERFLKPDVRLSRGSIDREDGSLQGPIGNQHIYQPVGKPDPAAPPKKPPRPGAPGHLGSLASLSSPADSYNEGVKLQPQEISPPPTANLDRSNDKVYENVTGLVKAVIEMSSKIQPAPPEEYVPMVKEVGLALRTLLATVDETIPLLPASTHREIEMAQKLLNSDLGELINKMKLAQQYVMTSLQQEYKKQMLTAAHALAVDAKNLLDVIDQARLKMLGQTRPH
Torsin-1A (Homo sapiens), sequence (O14656 whole entry, looked up): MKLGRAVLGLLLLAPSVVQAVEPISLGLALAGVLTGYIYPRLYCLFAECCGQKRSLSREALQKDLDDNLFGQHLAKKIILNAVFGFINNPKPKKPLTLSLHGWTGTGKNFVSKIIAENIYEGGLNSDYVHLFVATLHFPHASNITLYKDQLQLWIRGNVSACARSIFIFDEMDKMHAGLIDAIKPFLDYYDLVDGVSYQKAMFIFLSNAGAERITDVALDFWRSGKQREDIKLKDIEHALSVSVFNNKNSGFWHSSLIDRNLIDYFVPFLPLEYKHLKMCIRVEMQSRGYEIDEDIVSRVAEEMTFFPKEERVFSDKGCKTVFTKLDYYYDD
Streptavidin (Streptomyces avidinii), sequence (P22629 whole entry, looked up): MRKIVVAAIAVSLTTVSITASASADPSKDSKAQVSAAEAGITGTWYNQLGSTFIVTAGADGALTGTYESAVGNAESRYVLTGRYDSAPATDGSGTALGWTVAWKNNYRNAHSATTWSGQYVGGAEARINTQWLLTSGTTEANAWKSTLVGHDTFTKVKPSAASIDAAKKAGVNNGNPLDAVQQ

SMILES	composite z-score [1]	composite z-score [2]	composite z-score [3]	composite z-score [4]	composite z-score [5]	composite z-score [6]	z-score [7]	composite z-score (Lefty1)	composite z-score [8]	z-score [9]	composite z-score [10]	z-score [11]	z-score [12]	z-score [13]	z-score [14]	composite z-score [15]	composite z-score [16]	composite z-score (Torsin-1A (Homo sapiens) [17])	composite z-score (Torsin-1A (Homo sapiens) [18])	composite z-score [19]
CC(=O)OC[C@H]1O[C@@H](ON=C2[C@H]3CCn4c(=O)n(-c5ccccc5)c(=O)n4[C@H]3[C@H](O)[C@@H]3O[C@H]23)[C@H](OC(C)=O)[C@@H](OC(C)=O)[C@@H]1OC(C)=O	1.66	0.894	-0.144	0.8	0.419	0.431	0.188	0.413	0.169	0.939 (inactive)	0.196	1.03 (inactive)	1.56 (inactive)	-0.403 (inactive)	0.265 (inactive)	0.324	0.0282	0.0264	0.422	1.23
CC(=O)OC[C@H]1O[C@H](CCON=C(C)C)C=C[C@@H]1OC(C)=O	1.56	-0.33	0.115	0.0586	0.521	0.247	0.0315	0.377	-0.178	0.654 (inactive)	0.0141	0.702 (inactive)	0.249 (inactive)	-0.715 (inactive)	0.383 (inactive)	0.17	-0.038	-0.0297	-0.115	0.427
CC(C)(C)N1C(=O)[C@H]2[C@H]3[C@H](O)[C@H](O)CC(=NOC[C@@H](O)COCc4ccco4)[C@H]3CC[C@H]2C1=O	0.606	0.237	-0.136	0.0824	-0.22	0.249	0.0624	-0.0429	0.495	-0.011 (inactive)	-0.0267	0.186 (inactive)	-0.486 (inactive)	0.701 (inactive)	-0.113 (inactive)	0.422	-0.0279	0.506	0.465	-0.0386
COC(=O)CC=C[C@@H](C)[C@@H](C=NOC[C@@H](O)COCc1ccco1)OC	1.46	-0.464	-0.354	-1.2	1.15	0.509	0.662	1.02	-0.83	-1.3 (inactive)	-0.302	0.545 (inactive)	1.47 (inactive)	-1.05 (inactive)	-0.252 (inactive)	0.457	-0.214	3.02	2.69	1.99
CC(C)CON=C1C[C@@H](O)[C@@H](O)[C@@H]2[C@@H]3C(=O)N(Cc4ccc5c(c4)OCO5)C(=O)[C@@H]3CC[C@@H]12	0.918	0.245	0.227	0.655	0.0087	1.22	0.0679	-0.0226	0.0667	0.966 (inactive)	0.199	-0.415 (inactive)	-0.488 (inactive)	0.241 (inactive)	0.384 (inactive)	0.289	-0.0645	-0.515	0.203	0.108
